The nature of assay [1]: yeast TOR pathway RPL19A-GFP modulators, primary screen, cell-based, S. cerevisiae, multiplex flow cytometry (AID 1862; in the data active means percent of DMSO control GFP below about 86%;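 further: lower values mimic rapamycin by blocking the RPL19A rise seen in DMSO cells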). The settings on record: S. cerevisiae RPL19A-GFP strain, flow cytometry fluorescence, 3 h; at 10 µM; stronger effect = lower value. On the technique in general: Flow cytometry measures light scatter and fluorescence of single cells or particles in a stream.
The nature of assay [2]: modulators of MEP2-GFP levels in yeast, primary screen, S. cerevisiae, multiplex flow cytometry (AID 1867;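 active means GFP response, as percent of the DMSO control, above the screen-wide mean plus 3 SD, about 139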;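 further: median GFP channel fluorescence of barcode-gated MEP2-GFP cells measured by flow cytometry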). The settings on record: S. cerevisiae MEP2-GFP strain, 3 h, at 10 µM, stronger effect = higher value, 100% means same as DMSO wells.
The nature of assay [3]: modulators of CIT2-GFP expression in yeast, primary screen, S. cerevisiae, GFP fusion, multiplex flow cytometry (AID 1870;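 active means percent response above a set limit, the screen-wide mean plus 3 SD, cut at about 130% in these data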;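 further: barcoded CIT2-GFP strain pooled with four other GFP strains with rapamycin as positive control; median GFP fluorescence per well over plate mean of DMSO wells so 100% = DMSO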). The following applies: 3 h, at 10 µM, stronger effect = higher value.
Assay [4] can be described thus: modulators of LAP4-GFP expression in yeast, primary screen, S. cerevisiae, multiplex flow cytometry (AID 1873;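 active means GFP signal, as percent of the solvent control, above the screen mean plus 3 SD, about 149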). The settings on record: 3 h, at 10 µM, stronger effect = higher value.
Assay [5] can be described thus: modulators of AGP1-GFP expression in yeast TOR pathway, primary screen, cell-based, multiplex flow cytometry, S. cerevisiae (AID 1887;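 active means GFP signal above the screen-wide mean plus 3 SD, that is over about 124.5% of the solvent control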;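 further: AGP1-GFP fusion strain of S. cerevisiae within a five-strain barcoded multiplex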). The following applies: 3 h, at 10 µM, stronger effect = higher value.
Assay [6] can be described thus: inhibitors of CD8+ T cell-vesicle binding, pilot screen, LFA-1/ICAM-1 modulator project, MLPCN validation set, flow cytometry (AID 2523).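 On vesicle binding response: mean PE anti-B7-1 fluorescence of CD8+ cells relative to row control; 100% = QL9-loaded vesicles with DMSO vehicle in the same plate row.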 The settings on record: 2C mouse CD8+ T cells, at 7 µM, stronger effect = lower value; double positive events: measured here: CD8+/vesicle+ event percentage.
The target in assay [7] is Integrin beta-1 (Homo sapiens) + Integrin alpha-4 (Homo sapiens) (UniProt P13612+P05556). In words: inhibition of HUTS-21 binding to VLA-4, pilot screen, VLA-4 allosteric modulator project, U937 cells, HUTS-21 mAb, flow cytometry, validation set (AID 2674;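 active means inhibition above 50%, about 3 SD of the validation set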;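 further: antibody binding induced by the VLA-4 ligand LDV present at three times its Kd; 0% = LDV ligand with antibody and no compound and 100% = antibody without LDV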). The settings on record: HUTS-21 LIBS mAb binding, at 6.7 µM, stronger effect = higher value, binding induced by LDV ligand.
Sequence of Integrin beta-1 (Homo sapiens) + Integrin alpha-4 (Homo sapiens) (P05556 whole entry, looked up): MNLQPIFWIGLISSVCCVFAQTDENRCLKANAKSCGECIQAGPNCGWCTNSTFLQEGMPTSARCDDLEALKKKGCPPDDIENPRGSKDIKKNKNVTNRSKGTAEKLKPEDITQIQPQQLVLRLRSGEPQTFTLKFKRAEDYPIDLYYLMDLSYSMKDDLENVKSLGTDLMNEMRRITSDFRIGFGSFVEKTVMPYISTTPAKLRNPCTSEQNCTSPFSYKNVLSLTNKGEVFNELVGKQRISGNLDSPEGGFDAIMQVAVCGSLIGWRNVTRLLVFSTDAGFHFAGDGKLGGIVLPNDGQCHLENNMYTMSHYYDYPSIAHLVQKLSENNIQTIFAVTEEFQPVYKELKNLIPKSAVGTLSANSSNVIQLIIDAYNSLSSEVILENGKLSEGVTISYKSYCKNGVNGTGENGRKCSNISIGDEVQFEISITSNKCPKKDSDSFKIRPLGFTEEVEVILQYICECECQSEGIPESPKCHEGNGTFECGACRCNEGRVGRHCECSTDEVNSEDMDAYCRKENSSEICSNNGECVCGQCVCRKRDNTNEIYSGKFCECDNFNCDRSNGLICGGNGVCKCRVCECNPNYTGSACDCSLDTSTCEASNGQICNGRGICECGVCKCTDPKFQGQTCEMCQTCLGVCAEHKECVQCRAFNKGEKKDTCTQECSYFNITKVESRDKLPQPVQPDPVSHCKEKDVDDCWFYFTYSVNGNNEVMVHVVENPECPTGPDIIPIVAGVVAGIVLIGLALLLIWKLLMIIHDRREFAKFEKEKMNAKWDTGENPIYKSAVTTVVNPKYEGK
Sequence of Integrin beta-1 (Homo sapiens) + Integrin alpha-4 (Homo sapiens) (P13612 whole entry, looked up): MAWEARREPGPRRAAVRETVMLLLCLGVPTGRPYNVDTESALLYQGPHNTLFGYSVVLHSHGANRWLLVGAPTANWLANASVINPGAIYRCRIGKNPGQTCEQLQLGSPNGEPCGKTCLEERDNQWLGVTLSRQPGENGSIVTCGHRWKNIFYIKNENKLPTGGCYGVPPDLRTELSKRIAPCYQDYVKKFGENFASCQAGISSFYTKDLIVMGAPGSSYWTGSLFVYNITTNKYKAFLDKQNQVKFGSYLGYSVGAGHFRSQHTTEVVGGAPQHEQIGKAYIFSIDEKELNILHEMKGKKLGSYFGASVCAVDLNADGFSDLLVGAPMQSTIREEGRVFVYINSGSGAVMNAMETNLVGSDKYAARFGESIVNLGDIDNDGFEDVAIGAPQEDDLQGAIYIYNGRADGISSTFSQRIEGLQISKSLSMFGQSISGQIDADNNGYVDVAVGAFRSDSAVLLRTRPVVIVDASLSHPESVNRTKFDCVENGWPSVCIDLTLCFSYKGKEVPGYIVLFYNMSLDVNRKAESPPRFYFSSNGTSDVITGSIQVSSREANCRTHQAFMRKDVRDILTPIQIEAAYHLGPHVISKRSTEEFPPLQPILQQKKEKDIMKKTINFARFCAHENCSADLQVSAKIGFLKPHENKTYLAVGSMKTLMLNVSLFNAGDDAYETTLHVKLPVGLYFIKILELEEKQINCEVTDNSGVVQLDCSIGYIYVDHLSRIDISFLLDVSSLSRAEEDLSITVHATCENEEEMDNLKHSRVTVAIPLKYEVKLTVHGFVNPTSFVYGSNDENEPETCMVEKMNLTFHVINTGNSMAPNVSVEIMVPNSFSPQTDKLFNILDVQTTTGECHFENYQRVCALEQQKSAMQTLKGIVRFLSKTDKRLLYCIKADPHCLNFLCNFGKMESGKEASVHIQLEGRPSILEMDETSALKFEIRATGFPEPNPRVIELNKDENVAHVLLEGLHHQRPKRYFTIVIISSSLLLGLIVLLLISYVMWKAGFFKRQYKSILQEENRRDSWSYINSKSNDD
Assay [8] is described as follows: superoxide lowering in aged yeast cells, pilot screen, validation compound set (AID 2706;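 active means superoxide response below 65% of plate, a cut near 3 SD across the whole screen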;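 further: yeast exposed to compound for one week at 30 degrees C before staining; 100% = mean of all compound wells on the same plate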). The following applies: S. cerevisiae aging, superoxide DHE fluorescence; at 10 µM; stronger effect = lower value.
Assay [9] concerns the target Beta-adrenergic receptor kinase 1 (Homo sapiens) (UniProt P25098). In words: GRK2 binders displacing RNA aptamer, biochemical, validation, human GRK2, bead flow cytometry (AID 488806;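 active means aptamer binding inhibition above 30%, about 3 SD of noise from non-fluorescent compounds; inactive means inhibition at or below 30%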). The settings on record: bead-bound GRK2, FAM-aptamer displacement, at 10 µM, stronger effect = higher value.
In assay [10] the target is Beta-2 adrenergic receptor (Homo sapiens) (UniProt P07550). As to the kind of experiment: beta2AR agonists driving receptor internalization, pilot screen, cell-based, FAP fluorogen, flow cytometry, validation set (AID 504459;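 active means percent response above 42, roughly 3 SD of non-fluorescent test compounds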;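 further: agonist-driven loss of surface beta2AR via internalization measured by FAP dye flow cytometry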). The settings on record: Am2.2-beta2AR cells, FAP surface receptor flow cytometry; at 10 µM; stronger effect = higher value.
Sequence of Beta-2 adrenergic receptor (Homo sapiens) (P07550 whole entry, looked up): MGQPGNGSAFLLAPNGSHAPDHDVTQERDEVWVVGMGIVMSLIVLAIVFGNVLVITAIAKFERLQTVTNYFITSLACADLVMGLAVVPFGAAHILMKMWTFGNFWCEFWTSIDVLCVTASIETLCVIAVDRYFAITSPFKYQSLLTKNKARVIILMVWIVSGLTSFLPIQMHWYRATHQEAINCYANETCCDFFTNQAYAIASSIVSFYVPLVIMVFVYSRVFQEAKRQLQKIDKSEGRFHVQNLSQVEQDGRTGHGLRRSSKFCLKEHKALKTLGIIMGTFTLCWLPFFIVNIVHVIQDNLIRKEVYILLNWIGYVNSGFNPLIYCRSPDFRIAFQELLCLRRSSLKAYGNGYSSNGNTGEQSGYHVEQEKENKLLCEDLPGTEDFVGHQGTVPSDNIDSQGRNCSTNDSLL
Assay [11] has as its target AP-2 complex subunit beta (Homo sapiens) (UniProt P63010). In words: inhibitors of arrestin peptide binding to AP2, pilot screen, biochemical, validation set, GST-AP2 beads, flow cytometry (AID 504541;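 active means inhibition above 54%, about 3 SD of non-fluorescent compounds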;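 further: AP2 carries R879A mutation and is captured from E. coli lysate; bead-bound FITC arrestin peptide fluorescence measuring arrestin peptide binding to AP2; 0% = DMSO wells and 100% = excess unlabeled arrestin peptide control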). The following applies: FITC arrestin peptide, at 10 µM, stronger effect = higher value, AP2 beta2 appendage fragment, R879A mutant.
Assay [12] can be described thus: yeast V-ATPase proton transport modulators, S. cerevisiae, pHLuorin, HTS validation (AID 504600; in the data active means response above about 15%;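 further: plate controls were DMSO for no effect and reference compound for full effect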). The settings on record: S. cerevisiae pHLuorin cytosolic pH, at 10 µM, stronger effect = higher value.
Assay [13] deals with anti-desmoglein-3 scFv antibody binding to human DSG3. As to the kind of experiment: inhibitors of anti-DSG3 scFv binding to DSG3, pilot screen, biochemical, validation compound set, bead-based, flow cytometry (AID 588368;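 active means binding below the plate cutoff, the plate median minus 3 SD, with a reading above zero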;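 further: signal is the median channel fluorescence of bead-bound GFP antibody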). The following applies: Protein G beads, DSG3-Fc, scFv-GFP binding, at 10 µM, stronger effect = lower value.
Assay [14] in a line: inhibitors of fungal efflux pumps CDR1, CDR2, MDR1, pilot screen, validation compound set, multiplex, phenotypic (AID 588506;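 active means efflux inhibition above 0.42, the validation set average plus 4 SD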;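 further: Nile Red retained in cells so higher fluorescence means more efflux inhibition; 0 = negative control wells and 1 = enniatin B 25 µM full block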). The settings on record: S. cerevisiae pump-expressing triplex, Nile Red efflux flow cytometry; at 10 µM; stronger effect = higher value; the pumps come from Candida albicans.
Assay [15] addresses ATP-binding cassette sub-family B member 6 (Homo sapiens) (UniProt Q9NP58). As to the kind of experiment: ABCB6 transporter inhibitors, pilot screen, K562-ABCB6 cells, flow cytometry, validation set (AID 588550;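 active means inhibition above the screen-wide mean plus 3 SD, about 51%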;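 further: 0% = DMSO wells and 100% = benzethonium chloride 70 µM positive control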). The following applies: K562-ABCB6 porphyrin accumulation, 1 h, at 10 µM, stronger effect = higher value.
Assay [16] can be described thus: promoters of myeloid differentiation in arrested cells, primary screen, cell-based, GFP/MAC1 double positive, flow cytometry, validation set (AID 588685;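 active means differentiation response of at least 50%, scaled between solvent and reference control, from cells with both markers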;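 further: compound exposure lasts four days before antibody staining and flow analysis; 0% = DMSO wells and 100% = 5 µM fulvestrant positive control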). The settings on record: ER-HoxA9 marrow cells, stronger effect = higher value, normalized: vehicle 0, fulvestrant 100.

Results filed as inconclusive are left out. Calls of active or inactive are those of the source.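 How the source made its calls, unless noted: active means response below a set limit, under 55% cells CD8-positive and vesicle-bound, and CD8 cells' 90th-percentile brightness under 279; inactive means the rest.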

What is called inhibition is the drop in the measured response relative to a control, in per cent.

Sequence of AP-2 complex subunit beta (Homo sapiens) (P63010 whole entry, looked up, the tested form may be a part, one chain of several): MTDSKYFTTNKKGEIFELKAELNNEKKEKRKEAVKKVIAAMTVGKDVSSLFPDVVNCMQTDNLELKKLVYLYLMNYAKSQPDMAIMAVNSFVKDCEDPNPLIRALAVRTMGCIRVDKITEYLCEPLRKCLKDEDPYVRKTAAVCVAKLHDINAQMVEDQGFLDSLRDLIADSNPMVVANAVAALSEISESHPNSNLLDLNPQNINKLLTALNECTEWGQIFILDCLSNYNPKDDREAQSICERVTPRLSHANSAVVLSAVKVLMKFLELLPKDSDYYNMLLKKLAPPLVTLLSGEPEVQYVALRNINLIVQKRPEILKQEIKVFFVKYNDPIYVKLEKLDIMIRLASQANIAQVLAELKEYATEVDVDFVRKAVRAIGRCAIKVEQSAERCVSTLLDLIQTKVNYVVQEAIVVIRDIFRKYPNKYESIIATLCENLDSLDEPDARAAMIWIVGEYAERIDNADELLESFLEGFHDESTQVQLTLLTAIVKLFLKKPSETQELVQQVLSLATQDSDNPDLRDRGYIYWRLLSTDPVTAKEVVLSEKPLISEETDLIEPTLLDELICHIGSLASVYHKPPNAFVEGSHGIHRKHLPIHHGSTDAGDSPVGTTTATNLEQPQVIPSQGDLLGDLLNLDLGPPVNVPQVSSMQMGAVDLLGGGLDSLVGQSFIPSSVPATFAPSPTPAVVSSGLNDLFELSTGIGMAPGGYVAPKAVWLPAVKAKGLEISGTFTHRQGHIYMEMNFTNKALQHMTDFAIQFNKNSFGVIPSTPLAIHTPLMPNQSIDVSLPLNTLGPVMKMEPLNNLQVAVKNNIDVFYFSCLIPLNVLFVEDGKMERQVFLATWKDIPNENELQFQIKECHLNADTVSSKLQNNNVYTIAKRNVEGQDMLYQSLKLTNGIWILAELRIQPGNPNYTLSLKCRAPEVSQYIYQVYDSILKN
Sequence of Beta-adrenergic receptor kinase 1 (Homo sapiens) (P25098 whole entry, looked up): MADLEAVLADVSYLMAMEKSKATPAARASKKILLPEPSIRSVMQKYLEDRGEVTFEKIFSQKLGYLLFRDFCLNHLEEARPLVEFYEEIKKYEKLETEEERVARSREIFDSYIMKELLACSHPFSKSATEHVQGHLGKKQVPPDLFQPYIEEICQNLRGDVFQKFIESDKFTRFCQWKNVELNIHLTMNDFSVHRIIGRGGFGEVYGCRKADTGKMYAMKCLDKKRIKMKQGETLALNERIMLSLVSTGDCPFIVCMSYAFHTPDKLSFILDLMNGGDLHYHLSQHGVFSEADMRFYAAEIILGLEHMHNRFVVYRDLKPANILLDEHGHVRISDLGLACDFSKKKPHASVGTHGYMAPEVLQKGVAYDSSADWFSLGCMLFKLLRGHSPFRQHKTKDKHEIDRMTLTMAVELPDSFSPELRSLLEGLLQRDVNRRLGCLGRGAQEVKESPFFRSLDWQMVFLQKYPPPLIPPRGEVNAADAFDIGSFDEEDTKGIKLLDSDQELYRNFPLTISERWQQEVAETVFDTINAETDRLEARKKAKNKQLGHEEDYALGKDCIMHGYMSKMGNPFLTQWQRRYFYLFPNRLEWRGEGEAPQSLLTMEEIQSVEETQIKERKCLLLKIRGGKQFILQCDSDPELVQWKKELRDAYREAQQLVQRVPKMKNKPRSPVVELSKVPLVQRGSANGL
Sequence of ATP-binding cassette sub-family B member 6 (Homo sapiens) (Q9NP58 whole entry, looked up): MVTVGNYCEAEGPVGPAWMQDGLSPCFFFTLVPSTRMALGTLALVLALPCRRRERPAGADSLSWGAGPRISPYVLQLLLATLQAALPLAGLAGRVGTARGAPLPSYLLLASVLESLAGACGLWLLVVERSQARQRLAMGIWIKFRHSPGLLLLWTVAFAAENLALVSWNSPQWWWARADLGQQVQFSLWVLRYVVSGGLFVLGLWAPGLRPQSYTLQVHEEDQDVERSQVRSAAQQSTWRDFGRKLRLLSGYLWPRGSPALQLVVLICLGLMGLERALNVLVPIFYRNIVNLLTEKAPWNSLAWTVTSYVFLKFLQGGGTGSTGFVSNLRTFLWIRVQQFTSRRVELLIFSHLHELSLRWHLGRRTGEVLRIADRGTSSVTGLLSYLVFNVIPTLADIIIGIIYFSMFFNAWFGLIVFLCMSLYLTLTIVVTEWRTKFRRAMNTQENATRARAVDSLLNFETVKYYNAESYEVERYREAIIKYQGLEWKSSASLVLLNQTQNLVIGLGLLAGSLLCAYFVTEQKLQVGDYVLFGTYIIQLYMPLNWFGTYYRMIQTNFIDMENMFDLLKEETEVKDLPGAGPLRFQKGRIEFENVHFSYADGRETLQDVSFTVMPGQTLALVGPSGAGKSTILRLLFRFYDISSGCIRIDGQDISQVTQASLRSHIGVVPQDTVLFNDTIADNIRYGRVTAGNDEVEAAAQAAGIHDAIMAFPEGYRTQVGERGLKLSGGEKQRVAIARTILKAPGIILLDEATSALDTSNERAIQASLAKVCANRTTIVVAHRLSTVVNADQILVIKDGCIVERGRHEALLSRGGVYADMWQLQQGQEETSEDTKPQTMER

On to `COc1ccc(N2C(=O)C3C(C2=O)C(C(=O)c2ccccc2)N2CCCC32)cc1` (stereo not drawn), for which the percent of DMSO control GFP in assay [1] was 98.6% (inactive). The GFP response vs DMSO in assay [2] was 107% (inactive); in assay [4], 122% (inactive). In assay [3], the percent response of DMSO control is 84.4% (inactive). Besides, the GFP response, % of DMSO in [5] was 95.7% (inactive). In [6], this compound came in with a double positive events of 61.2%. Moreover, the vesicle binding response in assay [6] is 241% (inactive). Also, the inhibition in assay [7] is -20.9% (inactive); in assay [11], 4.51% (inactive); in [15], -7% (inactive). The superoxide response (% of plate) in assay [8] is 102% (inactive). The aptamer binding inhibition in [9] is 5% (inactive). For the same compound, the response is 37.4% (inactive) in assay [10] and -0.56% (inactive) in assay [12]. Besides, the binding (% of control) in assay [13] is 100% (inactive). The efflux inhibition (fraction of control) in assay [14] was -0.24 (inactive). Besides, in assay [16], the differentiation response was 12% (inactive).
Regarding `CC1(C)Cc2ccccc2-c2n[nH]c(=S)n21`, the percent of DMSO control GFP in assay [1] is 99.1% (inactive). In addition, the GFP response vs DMSO in [2] and in assay [4] was 102% (inactive) in each case. In addition, in assay [3], the percent response of DMSO control is 101% (inactive). Further, in assay [5], the GFP response, % of DMSO was 104% (inactive). In [6], this compound returned a double positive events of 61.1%. Further, the vesicle binding response in assay [6] is 203% (inactive). Moreover, the figures for the inhibition in [7], in assay [11] and in assay [15] were 9.63% (inactive), 56.7% (active) and 11% (inactive), respectively. For the same compound, the superoxide response (% of plate) in assay [8] is 92.5% (inactive). For the same compound, the aptamer binding inhibition in [9] was 2% (inactive). The response in assay [10] and in [12] was -1.77% (inactive) each time. In assay [13], the binding (% of control) was 97.2% (inactive). Further, the efflux inhibition (fraction of control) in [14] is 0.19 (inactive). For the same compound, the differentiation response in assay [16] is -14.8% (inactive).
On to `Cc1oc2cc(O)cc(O)c2c(=O)c1-c1ccc2c(c1)OCCCO2`, for which the percent of DMSO control GFP in assay [1] is 95.6% (inactive). The GFP response vs DMSO in assay [2] is 103% (inactive); in assay [4], 128% (inactive). Also, the percent response of DMSO control in [3] is 88.2% (inactive). Also, the GFP response, % of DMSO in assay [5] was 91.7% (inactive). For the same compound, the double positive events in [6] was 60.8%. In assay [6], the vesicle binding response is 195% (inactive). Besides, the inhibition in [7] was 14.6% (inactive); in [11], 21% (inactive); in assay [15] it was 8% (inactive). The superoxide response (% of plate) in [8] was 100% (inactive). Moreover, the aptamer binding inhibition in [9] was 3% (inactive). Further, the response was 5% (inactive) in [10] and 0.59% (inactive) in [12]. In addition, the binding (% of control) in assay [13] is 101% (inactive). Moreover, in assay [14], the efflux inhibition (fraction of control) was 0.01 (inactive). Also, the differentiation response in assay [16] was 12% (inactive).
`CCC(NC(C)C)C(O)c1ccc(O)c(O)c1` (stereo not drawn): the percent of DMSO control GFP in [1] is 103% (inactive). Moreover, the results for the GFP response vs DMSO in assay [2] and in assay [4] were 102% (inactive) and 104% (inactive), respectively. The percent response of DMSO control in assay [3] was 100% (inactive). Moreover, the GFP response, % of DMSO in assay [5] is 112% (inactive). The compound also registered a double positive events in assay [6] of 60.7%. In addition, the vesicle binding response in assay [6] was 170% (inactive). Also, the figures for the inhibition in assay [7], in [11] and in assay [15] were -11.3% (inactive), -1.15% (inactive) and 2% (inactive), respectively. Further, the superoxide response (% of plate) in [8] is 86.8% (inactive). In addition, the aptamer binding inhibition in assay [9] was 4% (inactive). Besides, the response in assay [10] is 46% (active); in assay [12], 0.42% (inactive). The binding (% of control) in [13] is 105% (inactive). Also, the efflux inhibition (fraction of control) in [14] is -0.04 (inactive). For the same compound, in [16], the differentiation response was -0.06% (inactive).

The record behind these values is PubChem BioAssay.
